Assay outcomes as filed in PubChem.
HT1080 IDH1KD tx = kills HT-1080 cells with IDH1 knockdown; HT-1080 IDH1 knockdown viability, ATP luminescence, 48 h; Potency, µM (top dose mostly 46.1 µM), for inactives: at the top dose activity, negative = toxicity, most hits filed as cytotoxic; 360,000 compounds, 2% hits; AID 686971;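 further: 0% = DMSO wells and -100% = cell-free medium wells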
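Luminescent ATP read-out (CellTiter-Glo, 10 min at room temperature) after 48 h compound exposure at 37 °C gave viability of IDH1-knockdown HT-1080 cells. Activity was normalised to DMSO and cell-free wells, then fitted as concentration-response curves.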
HT1080-NT tox = kills 2HG-producing HT-1080-NT fibrosarcoma cells | HT-1080-NT fibrosarcoma viability, CellTiter-Glo ATP luminescence, 48 h | Potency, µM (titrated, usually from 46.1 µM), inactives show at the top dose activity, negative = less viability, usual class: cytotoxic | 360,000 compounds, 1.6% hits | AID 686970;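 further: NT is the 2HG producing partner of a matched IDH1 knockdown line; 0% = DMSO-treated cells and -100% = media-only wells without cells; nearly all actives have a fitted effect of over 55% in size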
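Compounds were tested in concentration-response format on HT-1080-NT cells for 48 hours at 37 degrees C. Cell viability came from CellTiter-Glo luminescence; curves were classified by r2, response magnitude and activity.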
KB-3-1 tox = kills parental KB-3-1 adenocarcinoma cells; KB-3-1 viability, CellTiter-Glo ATP luminescence, 72 h; Potency, µM (titrated, usually from 46.1 µM), most hits filed as cytotoxic; 400,000 compounds, 1.4% hits; further: nearly all actives have a fitted effect of over 60% in size
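KB-3-1 parental drug-naive adenocarcinoma cells in DMEM/10% FBS, incubated 72 h at 37 C with pin-transferred compounds across a concentration series. Viability by CellTiter-Glo luminescence; concentration-response curves fitted after normalization.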
DT40 TDP1 CPT = DT40-hTDP1 cell growth loss with CPT | chicken DT40 Tdp1-/-;hTDP1 cells + 20 nM CPT, ATP luminescence, 48 h | Potency, µM (highest dose often 46.2 µM), for inactives: at the highest dose activity change, negative = growth inhibition, usual class: inhibitors | 420,000 compounds, 12% hits; further: nearly all actives have a fitted effect of over 55% in size
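Chicken DT40 Tdp1-/- cells complemented with human TDP1, 400 cells/well, exposed to compounds plus 20 nM camptothecin for at least 48 h at 37 C; viability read as ATP content by CellTiter-Glo luminescence.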
DT40 TDP1 no CPT = qHTS for Inhibitors of human tyrosyl-DNA phosphodiesterase 1 (TDP1): qHTS in cells in absence of CPT | DT40 Tdp1-/- hTDP1 cells, no CPT, ATP luminescence, 48 h | Potency, µM (doses to about 46.2 µM), for the others: at the highest dose activity change, negative = growth inhibition, actives largely listed as inhibitors | 420,000 compounds, 15% hits; further: nearly all actives have a fitted effect of over 55% in size
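Camptothecin absent (DMSO only). Human TDP1-complemented DT40 knockout cells, 400 cells/well, 37 °C for minimum 48 hr; ATP measured via CellTiter-Glo, 30 min dark incubation, luminescence.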
KB-V1 cytotox = KB-V1 MDR subline cytotoxicity | Potency, µM (doses to about 46.1 µM), most hits filed as cytotoxic | KB-V1 MDR cells viability, CellTiter-Glo, 72 h | 400,000 compounds, 3.4% hits | AID 1347076; further: nearly all actives have a fitted effect of over 60% in size
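qHTS viability screen in drug-selected KB-V1 MDR cells: 72 h compound treatment at 37 degrees C, ATP luminescence end point.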
An asterisk follows results filed as active; [ ] = remark or other dose. An excerpt weighted towards active compounds, which were near 19% of everything screened. The call rests on the fitted dose curve; in most records, active means well fitted curve in the direction sought with a large enough effect; inconclusive means small, poorly fitted or top-dose-only effect, or another doubt; inactive means no such curve, though single readings can be large; an effect the other way counts as inactive or inconclusive. Unless noted, on the % scale 0 is the no-effect control and ±100 the full control effect; potency means the concentration at half of the fitted maximal effect.

What do the screens show for `CC1(C(=O)NS(=O)(=O)C2CC2)CCCN(C(=O)c2ccc(F)cc2Cl)C1` (stereo unspecified)?
HT1080 IDH1KD tx: 20%; HT1080-NT tox: 15%; KB-3-1 tox: inactive; DT40 TDP1 CPT: inconclusive; DT40 TDP1 no CPT: 1.5µM*; KB-V1 cytotox: inactive

What do the screens show for `O=C1c2ccccc2-c2n[nH]c3cccc1c23`?
HT1080 IDH1KD tx: inconclusive; HT1080-NT tox: -15%; KB-3-1 tox: inconclusive; DT40 TDP1 CPT: 8.9µM*; DT40 TDP1 no CPT: 21µM*; KB-V1 cytotox: inconclusive

What do the screens show for `O=C(NCC(c1ccco1)N1CCc2ccccc21)c1ccccc1F` (stereo unspecified)?
HT1080 IDH1KD tx: 3%; HT1080-NT tox: 2%; KB-3-1 tox: inactive; DT40 TDP1 CPT: -30%; DT40 TDP1 no CPT: inconclusive; KB-V1 cytotox: inconclusive

How did O=C(O)c1ccccc1NSc1ccccc1[N+](=O)[O-] do in these assays?
HT1080 IDH1KD tx: -15%; HT1080-NT tox: 0%; KB-3-1 tox: inactive; DT40 TDP1 CPT: 9%; DT40 TDP1 no CPT: -23%; KB-V1 cytotox: inactive

What do the screens show for `COc1ccc(C2COc3c(ccc(O)c3OC)C2)c(OC)c1O` (stereo unspecified)?
DT40 TDP1 CPT: inconclusive; DT40 TDP1 no CPT: -29%

Results for CC(=O)n1cc(N(C(=O)CCl)c2ccc(Cl)cc2)c2ccccc21 ?
HT1080 IDH1KD tx: 6.5µM*; HT1080-NT tox: 2.3µM*; KB-3-1 tox: inconclusive; DT40 TDP1 CPT: 1.5µM*; DT40 TDP1 no CPT: 1.3µM*; KB-V1 cytotox: inconclusive

Results for CCn1c(=N)n(CC(O)c2ccccc2)c2ccccc21 (stereo unspecified) ?
HT1080 IDH1KD tx: -5%; HT1080-NT tox: 1%; KB-3-1 tox: inactive; DT40 TDP1 CPT: -9%; DT40 TDP1 no CPT: -28%; KB-V1 cytotox: inactive

Results for Cc1ccc2[nH]c3c(c2c1)CCc1cn[nH]c1-3 ?
HT1080 IDH1KD tx: inconclusive; HT1080-NT tox: inconclusive; KB-3-1 tox: inactive; DT40 TDP1 CPT: inconclusive; DT40 TDP1 no CPT: 23µM*; KB-V1 cytotox: inactive

How did COc1cccc(-c2nnc(SCC(=O)N(C(C)C)C(C)C)o2)c1 do in these assays?
HT1080 IDH1KD tx: -1%; HT1080-NT tox: 0%; KB-3-1 tox: inactive; DT40 TDP1 CPT: inconclusive; DT40 TDP1 no CPT: inconclusive; KB-V1 cytotox: 18µM*

What do the screens show for `C[C@H](CO)N1C[C@H](C)[C@@H](CN(C)S(C)(=O)=O)Oc2c(NC(=O)C3CCCCC3)cccc2C1=O`?
HT1080 IDH1KD tx: -1%; HT1080-NT tox: 1%; KB-3-1 tox: inactive; DT40 TDP1 CPT: -14%; DT40 TDP1 no CPT: -5%; KB-V1 cytotox: inactive

What do the screens show for `N/C(=N\OC(=O)c1ccc(Cl)cc1)c1ccccn1`?
HT1080 IDH1KD tx: inconclusive; HT1080-NT tox: 0%[9.24 µM]; KB-3-1 tox: inactive; DT40 TDP1 CPT: -9%; DT40 TDP1 no CPT: -4%; KB-V1 cytotox: inactive

What do the screens show for `CCCCN1C[C@H](Cc2ccccc2)[C@@H](CC(=O)Nc2ccc(OC)cc2)C1=O`?
HT1080 IDH1KD tx: 9%; HT1080-NT tox: 15%; KB-3-1 tox: inactive; DT40 TDP1 CPT: 0%; DT40 TDP1 no CPT: 2%; KB-V1 cytotox: inactive

What do the screens show for `CCCCCC(=O)NNC(=S)NC(C)=O`?
HT1080 IDH1KD tx: inconclusive; HT1080-NT tox: 22%; KB-3-1 tox: inactive; DT40 TDP1 CPT: inconclusive; DT40 TDP1 no CPT: 18µM*; KB-V1 cytotox: inconclusive

What do the screens show for `Cc1ccc(CNS(=O)(=O)c2ccc3c(c2)NC(=O)C(C)S3)cc1` (stereo unspecified)?
HT1080 IDH1KD tx: -24%; HT1080-NT tox: 0%; KB-3-1 tox: inactive; DT40 TDP1 CPT: inconclusive; DT40 TDP1 no CPT: -23%; KB-V1 cytotox: inactive

Results for Cc1nn(-c2ccccc2)c(N)c1-c1ccccc1 ?
HT1080 IDH1KD tx: 11%; HT1080-NT tox: 11%; KB-3-1 tox: inactive; DT40 TDP1 CPT: 3%; DT40 TDP1 no CPT: 11%; KB-V1 cytotox: inactive
